In PubChem BioAssay AID1159580 (chemical genetic matrix, 2015):
Hit rate of the full screen: of about 5,500 compounds, about 2,000 (36%) were called active. Not shown: some 18% with an inconclusive outcome. Cut-off read from the data, not from the text of the source: active = normalized growth mostly below about 0.91 (no sharp cut-off); inconclusive = no clear call, values can overlap the other calls; inactive = mostly above about 0.92. This is one part of the list.

Assay: chemical genetic growth profiling, strain panel (AID 1159580);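 note: tested at 20 µM; growth read once vehicle control cultures reached saturation at 30 °C; 1 = growth at the plate median or of vehicle wells; lower values mean less growth of the strain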
Settings: growth OD

Measured: normalized growth

O=C(O)CCCCC1SCC2NC(=O)NC21 (centres undefined)
inactive: S. cerevisiae deletion strains, locus YJL187C, strain SWE1, hits give low values 0.991 | S. cerevisiae deletion strains, locus YJR043C, strain POL32, hits give low values 0.971 | S. cerevisiae deletion strains, locus YJR066W, strain TOR1, hits give low values 0.983 | S. cerevisiae deletion strains, locus YKL009W, strain mrt4, hits give low values 0.994 | S. cerevisiae deletion strains, locus YKL068W, hits give low values 1.01 | S. cerevisiae deletion strains, locus YKL085W, strain MDH1 (second series), hits give low values 1.01 | S. cerevisiae deletion strains, locus YKL085W, strain MDH1, hits give low values 1.01 | S. cerevisiae deletion strains, locus YKL160W, strain elf1, hits give low values 1 | S. cerevisiae deletion strains, locus YKL190W, strain CNB1, hits give low values 1.03 | S. cerevisiae deletion strains, locus YKR001C, strain vps1, hits give low values 1 | S. cerevisiae deletion strains, locus YKR026C, strain gcn3, hits give low values 0.982 | S. cerevisiae deletion strains, locus YKR091W, strain srl3, hits give low values 0.992 | S. cerevisiae deletion strains, locus YLL001W, strain dnm1, hits give low values 0.989 | S. cerevisiae deletion strains, locus YLL026W, hits give low values 0.982 | S. cerevisiae deletion strains, locus YLL041C, strain sdh2, hits give low values 0.977 | S. cerevisiae deletion strains, locus YLR027C, strain aat2, hits give low values 0.994 | S. cerevisiae deletion strains, locus YLR039C, strain RIC1, hits give low values 1.06 | S. cerevisiae deletion strains, locus YLR058C, strain SHM2, hits give low values 1.01 | S. cerevisiae deletion strains, locus YLR102C, strain apc9, hits give low values 0.998 | S. cerevisiae deletion strains, locus YLR113W, strain HOG1, hits give low values 0.991 | S. cerevisiae deletion strains, locus YLR221C, strain rsa3, hits give low values 1.01 | S. cerevisiae deletion strains, locus YLR258W, strain gsy2, hits give low values 0.995 | S. cerevisiae deletion strains, locus YLR262C, strain YPT6 (second series), hits give low values 0.992 | S. cerevisiae deletion strains, locus YLR262C, strain YPT6, hits give low values 1.02 | S. cerevisiae deletion strains, locus YLR268W, strain sec22, hits give low values 0.99 | S. cerevisiae deletion strains, locus YLR320W, strain mms22, hits give low values 0.999 | S. cerevisiae deletion strains, locus YLR330W, strain CHS5, hits give low values 1.01 | S. cerevisiae deletion strains, locus YLR342W, strain FKS1 (second series), hits give low values 1 | S. cerevisiae deletion strains, locus YLR342W, strain FKS1, hits give low values 0.972 | S. cerevisiae deletion strains, locus YLR357W, strain rsc2, hits give low values 0.962 | S. cerevisiae deletion strains, locus YLR370C, strain arc18, hits give low values 0.998 | S. cerevisiae deletion strains, locus YLR371W, strain rom2, hits give low values 1.02 | S. cerevisiae deletion strains, locus YLR384C, strain iki3, hits give low values 0.985 | S. cerevisiae deletion strains, locus YLR418C, strain cdc73, hits give low values 1.02 | S. cerevisiae deletion strains, locus YML016C, strain PPZ1, hits give low values 1.01 | S. cerevisiae deletion strains, locus YML032C, strain rad52, hits give low values 0.983 | S. cerevisiae deletion strains, locus YML120C, strain ndi1, hits give low values 0.976 | S. cerevisiae deletion strains, locus YML124C, strain tub3, hits give low values 0.996 | S. cerevisiae deletion strains, locus YMR058W, strain fet3, hits give low values 0.984 | S. cerevisiae deletion strains, locus YMR078C, strain ctf18, hits give low values 1.02 | S. cerevisiae deletion strains, locus YMR125W, strain sto1, hits give low values 0.989 | S. cerevisiae deletion strains, locus YMR129W, hits give low values 0.997 | S. cerevisiae deletion strains, locus YMR205C, strain PFK2, hits give low values 1 | S. cerevisiae deletion strains, locus YMR223W, strain ubp8, hits give low values 1 | S. cerevisiae deletion strains, locus YMR231W, strain pep5, hits give low values 0.997 | S. cerevisiae deletion strains, locus YMR307W, strain GAS1, hits give low values 1.01 | S. cerevisiae deletion strains, locus YNL067W, strain RPL9B, hits give low values 1 | S. cerevisiae deletion strains, locus YNL071W, strain lat1, hits give low values 0.979 | S. cerevisiae deletion strains, locus YNL183C, strain NPR1, hits give low values 0.984 | S. cerevisiae deletion strains, locus YNL209W, strain ssb2, hits give low values 0.995 | S. cerevisiae deletion strains, locus YNL233W, strain BNI4, hits give low values 0.99 | S. cerevisiae deletion strains, locus YNL248C, strain rpa49, hits give low values 0.982 | S. cerevisiae deletion strains, locus YNL250W, strain rad50, hits give low values 1.01 | S. cerevisiae deletion strains, locus YNL271C, strain bni1, hits give low values 0.996 | S. cerevisiae deletion strains, locus YNL298W, strain CLA4, hits give low values 1 | S. cerevisiae deletion strains, locus YNL307C, strain MCK1, hits give low values 0.997 | S. cerevisiae deletion strains, locus YNL322C, strain KRE1 (second series), hits give low values 0.973 | S. cerevisiae deletion strains, locus YNR049C, strain mso1, hits give low values 0.978 | S. cerevisiae deletion strains, locus YNR052C, strain pop2, hits give low values 0.996 | S. cerevisiae deletion strains, locus YOL006C, strain TOP1, hits give low values 1.09 | S. cerevisiae deletion strains, locus YOL012C, strain htz1 1.05 | S. cerevisiae deletion strains, locus YOL147C, strain pex11, hits give low values 1 | S. cerevisiae deletion strains, locus YOR001W, strain rrp6, hits give low values 0.987 | S. cerevisiae deletion strains, locus YOR061W, strain CKA2, hits give low values 1 | S. cerevisiae deletion strains, locus YOR069W, strain VPS5, hits give low values 1.01 | S. cerevisiae deletion strains, locus YOR070C, strain gyp1, hits give low values 1 | S. cerevisiae deletion strains, locus YOR080W, strain dia2, hits give low values 0.978 | S. cerevisiae deletion strains, locus YOR083W, strain WHI5, hits give low values 0.992 | S. cerevisiae deletion strains, locus YOR106W, strain vam3, hits give low values 0.975 | S. cerevisiae deletion strains, locus YOR136W, strain idh2, hits give low values 0.986 | S. cerevisiae deletion strains, locus YOR144C, strain elg1, hits give low values 0.988 | S. cerevisiae deletion strains, locus YOR184W, strain ser1, hits give low values 0.956 | S. cerevisiae deletion strains, locus YOR231W, strain MKK1, hits give low values 1.01 | S. cerevisiae deletion strains, locus YOR265W, strain rbl2, hits give low values 1.01 | S. cerevisiae deletion strains, locus YOR270C, strain vph1, hits give low values 1.01 | S. cerevisiae deletion strains, locus YOR290C, strain snf2, hits give low values 0.977 | S. cerevisiae deletion strains, locus YOR316C, strain cot1, hits give low values 1 | S. cerevisiae deletion strains, locus YPL051W, strain arl3, hits give low values 1.01 | S. cerevisiae deletion strains, locus YPL078C, strain atp4, hits give low values 0.955 | S. cerevisiae deletion strains, locus YPL106C, strain sse1, hits give low values 0.994 | S. cerevisiae deletion strains, locus YPL240C, strain hsp82, hits give low values 0.98 | S. cerevisiae deletion strains, locus YPL241C, strain CIN2, hits give low values 1.01 | S. cerevisiae deletion strains, locus YPL256C, strain CLN2, hits give low values 1 | S. cerevisiae deletion strains, locus YPR119W, strain clb2, hits give low values 0.992 | S. cerevisiae deletion strains, locus YPR141C, strain kar3, hits give low values 1.01 | S. cerevisiae deletion strains, locus YPR163C, strain tif3, hits give low values 1.01 | S. cerevisiae deletion strains, locus YPR167C, strain met16, hits give low values 1 | S. cerevisiae deletion strains, strain wtn01, hits give low values 0.992 | S. cerevisiae strains, strain wild type, hits give low values 1.01
